system: PPARg:RXRa (NR concentration 180 nM, RXRa partner concentration 90 nM); test: PBM binding z-score (relative to random genomic background probes); higher = stronger binding; sequences stand for … in GC…GCGATTGACAGCGTAGAATGAAGG
Procedure, shortened: (§1)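 Binding z-scores take random background probes as their reference. They come from custom Agilent 4×180K protein-binding microarrays incubated 1 h with ligand-free nuclear receptor dimers, with antibodies against each partner (one per run) detecting binding. Scanned fluorescence was regression-normalized.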

Sequence	PBM binding z-score
ATATGTAGGTTACATCCGGGTCATTTAGGCTATG	6.01
CGTAGCAGGCCAGGGTCACTCAAGCATTTCGCTT	0.663
CCAGACAGGTGAGAAAGTAACTCAGCCTCGATTA	0.1
ACTATTAGTTGACTTAGAGCAACCGATACGACGC	0.964
GGAACGAGGGCAAGTTGATATCAGAGTTTGATGG	1.22
ACTATTAGCTGACTTAGGGCAACCGATACGACGC	0.886
TAGCCTAGGTCATTGGGCCAGCATAGTACGCATC	3.57
CCTATTAGTTGCCCATAAGGGCAACCGAAGCTCG	0.154
GCTGCTAGGTCAGGTTGGTTAGCTAACGGGTACG	0.149
TTACCAAGGTAAGCTGAGGTCGTTGATCCAACTC	-0.244
TCTGCTAGGTCATTTGGTCAGCTAACGAGCTGCC	1.97
TAGCCTAGGTCATTCAGAGGCCAGTATAGAAAGC	2.34
CTCGAAAGGTCGGTTTAGGTGAGTATACGGATAA	0.282
ACTATTAATTGACTTAGGGCAACCGATACGACGC	1.05
CGCACTAGGTCAGAACAGGACAGTGAAGGATGAT	4.7
CCTTACGCGTCACTCCAGGTTATAGCATCGGAGT	0.559
GCTATTCGTTGAAAGGGCAACCGAATGATTCTCG	1.23
TCGAGTAGGCTACCAATGGGGCATTCAGCTTTCT	-0.358
GATACAGGATCAAGGCCAGAGTACGCGTATTGAT	0.979
GCTGCTAGCTCAGGTTGGTCAGCTAACGGGTACG	-0.612

Sequence	PBM binding z-score
TCATATAGGTAACGGTGAAAGTCGAACGATATGA	1.63
TCAGACAGGTGAAGGTAAGTCAGGTACGCAGTCG	0.552
TATGCTAGGTCAGTTGGTCAGCTAACGAGCTGCC	1.17
AGATCGAGGGCACGCTGAGTTGATAGCAGAGTAG	1.76
TCTTGTAGATCAAGCGGGTTAAGAAAGCCTGAGT	-0.599
ATATGTAGGTTATATCCGGGTCATTCAGGCTATG	4.45
CTACCAAGGGGAACAAGGTCGTTGATTACTATTC	0.284
ACTAGCAGGCCAAGGTTCACTCAAGATTAGTCCG	5.16
CGAACTAGGTCATTGACAGGACCGTGAATAGTAA	7.17
CATACTGGGCCATTCAGAGGTCATTGATCATATG	2.37
ACTAGCGGGCCAAGTTTGGGTCACTCAAACAAAG	-0.111
CAAACTAGGTCACGAAAGGCCAAAGTCGAATGAC	9.27
AATCAAAGTTCAGGACGAGGTAACGTAAAGCACG	2.07
TAGCCCAGGTCATTGGGCCAGTATAGTACGCATC	3.72
GCATATAGGTACTACAAGGTGAAAGTCCGATTGT	0.697
CATACAGGGTCAGCTAGGCCAGAATAGGGACGGC	3.66
ATCTCTAGGTAACAAGATCAGTGAAAGAGAGGAC	1.09
ATCTCTAGGTATCCAAGTTCAGTGAATGCCGAAC	0.0341
GCAGAAAGGTGAAACGCAGGTAACTCAGGGTGGC	1.57

system: PPARg:RXRa 270nM:90nM, anti-RXR (NR concentration 270 nM, RXRa partner concentration 90 nM); test: as above
Procedure, shortened: as §1

Sequence	PBM binding z-score
ATATGTAGGTTACATCCGGGTCATTTAGGCTATG	5.23
CGTAGCAGGCCAGGGTCACTCAAGCATTTCGCTT	1.49
CCAGACAGGTGAGAAAGTAACTCAGCCTCGATTA	-0.203
ACTATTAGTTGACTTAGAGCAACCGATACGACGC	-0.296
GGAACGAGGGCAAGTTGATATCAGAGTTTGATGG	1
ACTATTAGCTGACTTAGGGCAACCGATACGACGC	0.11
TAGCCTAGGTCATTGGGCCAGCATAGTACGCATC	3.71
CCTATTAGTTGCCCATAAGGGCAACCGAAGCTCG	0.281
GCTGCTAGGTCAGGTTGGTTAGCTAACGGGTACG	0.709
TTACCAAGGTAAGCTGAGGTCGTTGATCCAACTC	0.0724
TCTGCTAGGTCATTTGGTCAGCTAACGAGCTGCC	3.11
TAGCCTAGGTCATTCAGAGGCCAGTATAGAAAGC	2.29
CTCGAAAGGTCGGTTTAGGTGAGTATACGGATAA	1.04
ACTATTAATTGACTTAGGGCAACCGATACGACGC	0.505
CGCACTAGGTCAGAACAGGACAGTGAAGGATGAT	4.2
CCTTACGCGTCACTCCAGGTTATAGCATCGGAGT	-0.0823
GCTATTCGTTGAAAGGGCAACCGAATGATTCTCG	2.56
TCGAGTAGGCTACCAATGGGGCATTCAGCTTTCT	0.198
GATACAGGATCAAGGCCAGAGTACGCGTATTGAT	0.356
GCTGCTAGCTCAGGTTGGTCAGCTAACGGGTACG	-0.997

Sequence	PBM binding z-score
TCATATAGGTAACGGTGAAAGTCGAACGATATGA	2.54
TCAGACAGGTGAAGGTAAGTCAGGTACGCAGTCG	2.03
TATGCTAGGTCAGTTGGTCAGCTAACGAGCTGCC	1.26
AGATCGAGGGCACGCTGAGTTGATAGCAGAGTAG	1.47
TCTTGTAGATCAAGCGGGTTAAGAAAGCCTGAGT	1.1
ATATGTAGGTTATATCCGGGTCATTCAGGCTATG	4.07
CTACCAAGGGGAACAAGGTCGTTGATTACTATTC	0.325
ACTAGCAGGCCAAGGTTCACTCAAGATTAGTCCG	6.08
CGAACTAGGTCATTGACAGGACCGTGAATAGTAA	6.36
CATACTGGGCCATTCAGAGGTCATTGATCATATG	3.13
ACTAGCGGGCCAAGTTTGGGTCACTCAAACAAAG	0.168
CAAACTAGGTCACGAAAGGCCAAAGTCGAATGAC	7.42
AATCAAAGTTCAGGACGAGGTAACGTAAAGCACG	2.19
TAGCCCAGGTCATTGGGCCAGTATAGTACGCATC	3.93
GCATATAGGTACTACAAGGTGAAAGTCCGATTGT	0.784
CATACAGGGTCAGCTAGGCCAGAATAGGGACGGC	3.09
ATCTCTAGGTAACAAGATCAGTGAAAGAGAGGAC	0.835
ATCTCTAGGTATCCAAGTTCAGTGAATGCCGAAC	0.21
GCAGAAAGGTGAAACGCAGGTAACTCAGGGTGGC	2.32

From the supplement of paper PMC6555819
